# How the values were obtained:
# Assay in all cases: PBM binding z-score (relative to random genomic background probes); higher = stronger binding; sequences stand for … in GC…GCGATTGACAGCGTAGAATGAAGG
# [1] = tested on: FXR:RXRa (NR concentration 270 nM, RXRa partner concentration 90 nM)
# Method in brief: (§1)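 Regression normalization was applied to scanned fluorescence from custom Agilent 4×180K protein-binding microarrays. Before scanning, arrays were incubated 1 h with ligand-free nuclear receptor dimers, and binding was detected with antibodies against each partner (one per run). Binding z-scores use the random background probes as reference.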
# [2] = tested on: LXRa:RXRa (NR concentration 270 nM, RXRa partner concentration 90 nM)
# Method in brief: as §1
# [3] = tested on: LXRa homodimer (NR concentration 270 nM)
# Method in brief: as §1
# [4] = tested on: LXRb:RXRa (NR concentration 270 nM, RXRa partner concentration 90 nM)
# Method in brief: as §1
# [5] = tested on: LXRb homodimer (NR concentration 270 nM)
# Method in brief: as §1
# [6] = tested on: PPARa:RXRa (NR concentration 270 nM, RXRa partner concentration 90 nM)
# Method in brief: as §1
# [7] = tested on: PPARg:RXRa (NR concentration 180 nM, RXRa partner concentration 90 nM)
# Method in brief: as §1
# [8] = tested on: PPARg:RXRa 270nM:90nM, anti-RXR (NR concentration 270 nM, RXRa partner concentration 90 nM)
# Method in brief: as §1
# [9] = tested on: PPARg:RXRa 30nM:10nM, anti-RXR (NR concentration 30 nM, RXRa partner concentration 10 nM)
# Method in brief: as §1
# [10] = tested on: PPARg:RXRa 90nM:30nM, anti-RXR (NR concentration 90 nM, RXRa partner concentration 30 nM)
# Method in brief: as §1
# [11] = tested on: PPARg:RXRa DBDmut IVT, anti-RXR (DBD mutation: RXRa K156A/R161A, NR concentration 270 nM, RXRa partner concentration 90 nM)
# Method in brief: as §1
# [12] = tested on: PPARg:RXRa IVT, anti-PPARg (NR concentration 270 nM, RXRa partner concentration 90 nM)
# Method in brief: as §1
# [13] = tested on: PPARg DBDmut:RXRa IVT, anti-PPARg (DBD mutation: PPARg1 K132A/R137A, NR concentration 270 nM, RXRa partner concentration 90 nM)
# Method in brief: as §1
# [14] = tested on: PPARg DBDmut IVT, anti-PPARg (DBD mutation: PPARg1 K132A/R137A, NR concentration 270 nM)
# Method in brief: as §1
# [15] = tested on: PPARg homodimer (NR concentration 180 nM)
# Method in brief: as §1
# [16] = tested on: PXR:RXRa (NR concentration 270 nM, RXRa partner concentration 90 nM)
# Method in brief: as §1
# [17] = tested on: PXR homodimer (NR concentration 270 nM)
# Method in brief: as §1
# [18] = tested on: RARa:RXR (NR concentration 270 nM, RXRa partner concentration 90 nM)
# Method in brief: as §1
# [19] = tested on: RARa homodimer (NR concentration 270 nM)
# Method in brief: as §1
# [20] = tested on: RARb:RXRa (NR concentration 270 nM, RXRa partner concentration 90 nM)
# Method in brief: as §1
Sequence,PBM binding z-score [1],PBM binding z-score [2],PBM binding z-score [3],PBM binding z-score [4],PBM binding z-score [5],PBM binding z-score [6],PBM binding z-score [7],PBM binding z-score [8],PBM binding z-score [9],PBM binding z-score [10],PBM binding z-score [11],PBM binding z-score [12],PBM binding z-score [13],PBM binding z-score [14],PBM binding z-score [15],PBM binding z-score [16],PBM binding z-score [17],PBM binding z-score [18],PBM binding z-score [19],PBM binding z-score [20]
AGAATGAGGTTACCAAAGATCAGGTAAACGCTTG,1.72,5.99,-0.313,3.44,-0.454,3.43,2.76,2.77,1.12,1.9,3.32,3.43,0.874,0.666,0.758,1.64,-0.0452,2.29,0.183,2.09
ACTAGTTGGTCAGCTGAGGTCACACGCAATTCGG,4.13,3.59,2.5,3.3,0.152,3.71,1.57,2.37,0.407,1.44,1.54,2.63,0.387,0.616,2.87,5.51,1.79,4.68,0.262,3.53
GCTATGAGTTGAAAGGGCAACCGAATGATTCTCG,1.13,1.19,-0.0384,1.24,-0.412,3.11,2.75,3.86,1.58,3.23,0.245,0.754,0.0157,-0.588,0.982,1.62,-0.0077,2.66,0.195,2.45
CGTCAAAGTTCAAGGTAACGTATCAGAAAGCAGC,5.57,5.5,2.87,3.2,1.15,4.61,4.11,5.03,1.86,3.65,1.16,2.03,0.808,-0.101,2.73,4.22,3.05,3.48,1.28,4.98
GGACCGAGGGCAAGTTGATAGCAGAGTTTGATGG,0.721,0.322,-0.497,0.0428,-0.812,0.868,0.401,0.00699,-0.601,-0.0881,0.956,0.614,-1.14,-1.16,0.433,0.556,0.539,0.315,-0.39,2.6
TTACCAAGGTGAGCTGAGGTCGATGATCCAACTC,2.13,0.545,-0.604,0.0564,-1.26,1.2,0.288,0.701,-0.265,0.0498,0.764,2.27,-0.223,-0.4,-0.24,3.58,-0.352,1.23,-0.656,1.72
AATACAGGGTCACTAGCCCAGAGTAGGTACGAAT,5.41,4.89,1.13,3.8,0.946,5.41,5.91,5.2,2.09,4.01,2.81,4.3,1.88,0.703,2.29,2.92,0.113,3.64,1.11,4.08
TCTGGTTGGTCACGGAGGTCACACACGACGGGTA,3.5,3.63,2.85,3.58,1.47,3.99,3.13,3.7,2.69,3.15,1.74,3.7,1.34,1.67,4.27,4.9,2.06,4.93,2,4
GCTCGGAGGACAGGGTCAGAGCTTTGTCCGTAGA,1.13,0.858,-0.746,0.906,-1.08,2.62,-0.204,0.469,-0.854,0.00374,-0.294,0.104,-1.35,-1.12,-0.0128,1.22,-0.77,2.28,-1.04,2.55
ATCTCTAGGTAATAAGTTCAGTGAAAGAGAGGAC,0.945,1.09,0.832,0.701,1.15,1.51,1.69,2.39,1.36,2.07,2.07,2.06,1.58,1.43,1.52,1.7,2.13,0.943,1.54,1.83
CGTAGCAGGCCAGGGTCACTCAAGCATTTCGCTT,2.18,1.78,-0.329,2.14,-1.14,2.89,0.663,1.49,-0.228,0.716,0.638,1.11,-0.725,-1.16,0.494,2.28,-0.189,2.69,-0.182,2.66
ATCTCTAGGTAAAGTTTAGTGAAAGATCGATAGA,0.0185,0.132,-0.104,0.124,0.703,0.485,0.873,1.36,0.722,1.25,2.35,1.77,1.78,1.51,0.509,0.187,0.339,-0.0938,1.15,0.584
TCTTGGAGGACACGAAAGGTCAGAGCTCGACATC,3.33,4.06,2.83,3.37,0.286,3.75,1.68,3.16,2.54,2.89,2.26,2.63,0.421,0.521,2.91,4.16,0.329,4.3,0.376,4.39
GCAACTGGGGCATCAGCAGGTTACCATAACTTAA,-0.117,-0.265,-0.205,1.08,-0.444,1.83,2.26,1.76,0.0895,1.1,5.86,5.15,-0.129,0.0733,0.577,0.0192,-0.0956,0.138,-0.393,0.963

# — the supplement of paper PMC6555819
